# Source: PubChem BioAssay (Tox21)
# Activity calls are given as the source filed them. Where a call stands in place of a potency, no number is given. Unless noted, calls come from the whole dose curve; as a rule, active = well fitted curve in the direction sought with a large enough effect in the repeat runs; inconclusive = weak or mixed curves; inactive = no such curve, though single readings can be large; an effect the other way counts as inactive or inconclusive.
# Experiments:
# [1] = qHTS assay to identify small molecule antagonists of the thyroid receptor (TR) signaling pathway - cell viability counter screen (AID 743064); note: nearly all actives have a fitted effect of over 50% in size; note: potency is the fitted concentration of half-maximal effect
# Procedure, shortened: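 Same-well viability check: GH3.TRE-Luc cells stimulated with 1 nM T3 alongside test compound for 23.5 h, followed by CellTiter-Fluor fluorescence.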
# [2] = qHTS assay to identify small molecule antagonists of the thyroid receptor (TR) signaling pathway (AID 743065); note: nearly all actives have a fitted effect of over 55% in size; note: potency is the fitted concentration of half-maximal effect
# Procedure, shortened: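 Antagonism measured as loss of luciferase signal in GH3 cells stably carrying a TRE-luciferase reporter, co-treated with compound and T3 (1 nM final) for 23.5 h at 37 C. Viability was read in the same well by CellTiter-Fluor.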
# [3] = tested on: thyroid hormone receptor (rat, GH3 cells); assay: qHTS assay to identify small molecule agonists of the thyroid receptor (TR) signaling pathway (AID 743066; calls by dose curve)
# [4] = target: Estrogen receptor (Homo sapiens) (UniProt P03372); assay: qHTS assay to identify small molecule antagonists of the estrogen receptor alpha (ER-alpha) signaling pathway (AID 743069; active = well fitted curve in the direction sought with a large enough effect in the signal ratio in the repeat runs, not every such curve was filed as active; inconclusive = weak or mixed curves, or effect the other way; inactive = no such curve, though single readings can be large or run the other way; the % refers to the signal ratio; note: potency is the fitted concentration of half-maximal effect)
# Sequence of Estrogen receptor (Homo sapiens) (P03372 whole entry, looked up): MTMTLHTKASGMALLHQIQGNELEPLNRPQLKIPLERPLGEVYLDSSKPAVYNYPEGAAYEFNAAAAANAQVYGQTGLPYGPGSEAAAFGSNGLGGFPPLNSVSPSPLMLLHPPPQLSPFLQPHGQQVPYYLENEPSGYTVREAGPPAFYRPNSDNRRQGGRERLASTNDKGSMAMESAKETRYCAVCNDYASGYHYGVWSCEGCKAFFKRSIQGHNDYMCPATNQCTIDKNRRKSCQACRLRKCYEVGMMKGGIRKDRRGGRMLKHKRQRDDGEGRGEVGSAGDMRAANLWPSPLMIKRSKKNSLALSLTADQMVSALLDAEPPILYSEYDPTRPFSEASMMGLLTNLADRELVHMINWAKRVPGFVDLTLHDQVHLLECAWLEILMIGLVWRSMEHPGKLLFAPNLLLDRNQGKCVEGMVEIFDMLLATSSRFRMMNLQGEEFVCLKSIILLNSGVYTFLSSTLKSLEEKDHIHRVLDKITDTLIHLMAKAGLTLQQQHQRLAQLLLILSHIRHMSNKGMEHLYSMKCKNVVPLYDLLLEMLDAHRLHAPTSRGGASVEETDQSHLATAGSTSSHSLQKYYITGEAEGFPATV
# Procedure, shortened: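 Fluorescence intensity from a beta-lactamase FRET substrate served as the read-out. Cells: HEK293 with stably integrated ER-alpha-UAS-bla reporter. Agonist 17beta-estradiol was co-added with compounds; incubation 18 hr at 37C, substrate 2 hr at room temperature.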
# [5] = qHTS assay to identify small molecule antagonists of the estrogen receptor alpha (ER-alpha) signaling pathway - cell viability counter screen (AID 743074; calls by dose curve; note: nearly all actives have a fitted effect of over 45% in size)
# [6] = target: Estrogen receptor (Homo sapiens) (UniProt P03372); assay: qHTS assay to identify small molecule agonists of the estrogen receptor alpha (ER-alpha) signaling pathway (AID 743075; calls by dose curve)
# [7] = target: Estrogen receptor (Homo sapiens) (UniProt P03372); assay: qHTS assay to identify small molecule agonists of the estrogen receptor alpha (ER-alpha) signaling pathway using the BG1 cell line (AID 743079); conditions: BG1Luc4E2 cells, ERE-luciferase agonist, 22 h; activation: at 70.3 µM (top of the series); note: nearly all actives have a fitted effect of over 20% in size; note: potency is the fitted concentration of half-maximal effect
# [8] = qHTS assay to identify small molecule antagonists of the estrogen receptor alpha (ER-alpha) signaling pathway using the BG1 cell line (AID 743080; calls by dose curve;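 note: BG1 cells stimulated with 17beta-estradiol alongside compound; nearly all actives have a fitted effect of over 25% in size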)
# Procedure, shortened: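 BG1-Luc-4E2 cells (endogenous full-length ER-alpha, 4xERE luciferase) hormone-starved 5 days in charcoal-stripped FBS, plated 4,000/well for 24 h, then compound plus 17beta-estradiol for 21.5 h at 37 C; ONE-Glo luminescence read.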
# [9] = qHTS assay to identify small molecule antagonists of the estrogen receptor alpha (ER-alpha) signaling pathway using the BG1 cell line - cell viability counter screen (AID 743081);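 note: compound given together with 17beta-estradiol as the ER stimulus; nearly all actives have a fitted effect of over 45% in size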; note: potency is the fitted concentration of half-maximal effect
# Aromatase (Homo sapiens) = Aromatase (Homo sapiens) (UniProt P11511); assay: qHTS assay to identify aromatase inhibitors (AID 743083); note: nearly all actives have a fitted effect of over 55% in size; note: potency is the fitted concentration of half-maximal effect
# Sequence of Aromatase (Homo sapiens) (P11511 whole entry, looked up): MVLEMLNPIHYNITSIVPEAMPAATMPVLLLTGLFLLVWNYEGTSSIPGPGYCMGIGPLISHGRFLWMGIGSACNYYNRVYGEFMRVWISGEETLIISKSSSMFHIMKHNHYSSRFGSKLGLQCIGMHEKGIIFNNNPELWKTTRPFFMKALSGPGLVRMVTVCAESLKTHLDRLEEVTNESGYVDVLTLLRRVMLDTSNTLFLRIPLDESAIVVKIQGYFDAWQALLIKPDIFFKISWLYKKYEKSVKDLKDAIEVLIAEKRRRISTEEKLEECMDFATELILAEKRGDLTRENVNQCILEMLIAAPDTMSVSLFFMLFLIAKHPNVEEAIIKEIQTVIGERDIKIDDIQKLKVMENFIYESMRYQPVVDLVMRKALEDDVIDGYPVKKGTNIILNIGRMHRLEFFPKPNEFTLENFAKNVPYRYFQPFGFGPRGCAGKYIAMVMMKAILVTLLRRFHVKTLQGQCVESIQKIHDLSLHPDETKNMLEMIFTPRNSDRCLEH
Structure (SMILES),Potency [1],Potency [2],outcome [3],Potency [4],Potency [5],Potency [6],Potency [7],Potency [8],Potency [9],Potency (Aromatase (Homo sapiens))
Cc1cc2c(OCC(CNC(C)(C)C)OC(=O)c3ccccc3)cccc2[nH]1 (stereo not given),11.9 µM (active),26.6 µM (active),inactive,inactive,inactive,inactive,inactive,inactive,inactive,inactive
CO[C@]1(NC(=O)CSC(F)F)C(=O)N2C(C(=O)O)=C(CSc3nnnn3CCO)CO[C@H]21,inactive,inactive,inactive,inactive,inactive,inactive,inactive,–,inactive,inactive
OCCOCC#CCOCCO,inactive,inactive,inactive,inactive,inactive,inactive,inactive,inactive,inactive,inactive
Nc1ncnc2c1ncn2[C@H]1CC[C@@H](CO)O1,inactive,inactive,inactive,inactive,inactive,inactive,inactive,inactive,inactive,inactive
C=C(C)CCCC(C)CCO (stereo not given),inactive,inactive,inactive,inactive,inactive,inactive,inactive,–,inactive,inactive
CN1C(=O)OC(C)(C)C1=O,inactive,inactive,inactive,inactive,inactive,inactive,inactive,–,inactive,inactive
C=C1c2cccc(O)c2C(O)=C2C(=O)[C@]3(O)C(O)=C(C(N)=O)C(=O)[C@@H](N(C)C)[C@@H]3[C@@H](O)[C@H]12,inactive,inactive,inactive,inactive,inactive,inactive,inactive,inactive,inactive,inactive
O=C(O)CCC(=O)C(=O)O,inactive,inactive,inactive,inactive,inactive,inactive,inactive,inactive,inactive,inactive
CCn1cc(C(=O)O)c(=O)c2cc(F)c(N3CCNCC3)cc21,inactive,inactive,inactive,inactive,inactive,inactive,inactive,inactive,inactive,inactive
C=CC(C)(CCC=C(C)C)OC(=O)CC(C)C (stereo not given),inactive,inactive,inactive,inactive,inactive,inactive,inactive,inactive,inactive,inactive
C(=C\c1ccccc1)/c1ccccc1,inactive,inactive,inactive,inactive,inactive,inactive,60.6 µM (active),–,inactive,inactive
CCOc1ccccc1O[C@H](c1ccccc1)[C@H]1CNCCO1,16.8 µM (active),26.6 µM (active),inactive,inactive,inactive,inactive,inactive,inactive,inactive,inactive
C=C1C[C@@]23CC[C@H]4[C@@](C)(CCC[C@@]4(C)C(=O)O[C@@H]4O[C@H](CO)[C@@H](O)[C@H](O)[C@H]4O)[C@@H]2CC[C@]1(O[C@@H]1O[C@H](CO)[C@@H](O)[C@H](O[C@@H]2O[C@H](CO)[C@@H](O)[C@H](O)[C@H]2O)[C@H]1O[C@@H]1O[C@H](CO)[C@@H](O)[C@H](O)[C@H]1O)C3,inactive,inactive,inactive,inactive,inactive,inactive,inactive,inactive,–,inactive
Cc1cc(=O)c2c(O)c3c(O)cc(=O)c4c3c3c(cc(O)c1c23)C(C)(C)C=4O,0.841 µM (active),–,–,–,–,–,–,–,–,–
Cc1cscn1,inactive,inactive,inactive,inactive,inactive,inactive,inactive,inactive,inactive,inactive
Cc1ccco1,inactive,inactive,inactive,inactive,inactive,inactive,inactive,–,inactive,inactive
O=c1[nH]c2ccc(Cl)cc2o1,inactive,inactive,inactive,inactive,inactive,inactive,inactive,inactive,inactive,inactive
Nc1ccc(N=Nc2ccccc2)c(N)c1,53.3 µM (active),inactive,inactive,inactive,inactive,inactive,0.336 µM (active),–,26.7 µM (active),inactive
C[C@@H](CN(C)C)CN1c2ccccc2Sc2ccccc21,4.03 µM (active),10.1 µM (active),inactive,inactive,inactive,inactive,inactive,inactive,inactive,inactive
O=C(O)CCCCCCCCCCCBr,inactive,inactive,inactive,inactive,inactive,inactive,inactive,inactive,inactive,inactive
Cc1cc(C)cc(N)c1,inactive,inactive,inactive,inactive,inactive,inactive,inactive,inactive,inactive,inactive
Nc1cccc2c1CN(C1CCC(=O)NC1=O)C2=O (stereo not given),inactive,inactive,inactive,inactive,inactive,inactive,inactive,inactive,inactive,inactive
C=C(C)C(=O)OCCCCCCCCCCCCC,inactive,inactive,inactive,inactive,inactive,inactive,inactive,inactive,inactive,inactive

Structure (SMILES),Potency [1],Potency [2],outcome [3],Potency [4],Potency [5],Potency [6],Potency [7],Potency [8],Potency [9],Potency (Aromatase (Homo sapiens))
CC(C)=CCC/C(C)=C/CC/C(C)=C/CCC(=O)OC/C=C(\C)CCC=C(C)C,inactive,inactive,inactive,inactive,inactive,inactive,inactive,inactive,inactive,inactive
O=C(OC(=O)c1ccccc1)c1ccccc1,inactive,inactive,inactive,inactive,inactive,inactive,inactive,–,inactive,inactive
O=c1[nH]ncc2ccccc12,inactive,inactive,inactive,inactive,inactive,inactive,inactive,inactive,inactive,inactive
CN1C(C(=O)Nc2ccccn2)=C(O)c2sccc2S1(=O)=O,inactive,inactive,inactive,inactive,inactive,inactive,inactive,inactive,–,inactive
Cc1ccc(CO)cc1,inactive,inactive,inactive,inactive,inactive,inactive,inactive,inactive,inactive,inactive
COc1cc(N)c(Cl)cc1C(=O)NC1CCN(CCCOc2ccc(F)cc2)CC1OC (stereo not given),11.4 µM (active),11.4 µM (active),inactive,inactive,inactive,inactive,–,–,–,inactive
O=C1NC(=O)c2cc([N+](=O)[O-])ccc21,inactive,inactive,inactive,inactive,inactive,inactive,inactive,inactive,inactive,inactive
CCOC(C)=O,inactive,inactive,inactive,inactive,inactive,inactive,inactive,inactive,inactive,inactive
CCC(=O)C1CC(C(C)C)CC=C1C (stereo not given),inactive,inactive,inactive,inactive,inactive,inactive,inactive,–,inactive,inactive
Oc1cc2c(cc1O)[C@H]1c3ccc(O)c(O)c3OC[C@@]1(O)C2,61.9 µM (active),49.2 µM (active),inactive,inactive,inactive,inactive,–,–,49.2 µM (active),24.6 µM (active)
CC(CO)CO,inactive,inactive,inactive,inactive,inactive,inactive,inactive,inactive,inactive,inactive
C[C@]1(Cn2ccnn2)[C@H](C(=O)O)N2C(=O)C[C@H]2S1(=O)=O,inactive,inactive,inactive,2.39 µM [inconclusive] (active),inactive,–,inactive,inactive,–,inactive
CCN(CC)CCNC(=O)COc1ccc(OC)cc1,inactive,inactive,inactive,inactive,inactive,inactive,23.7 µM (active),inactive,inactive,inactive
Cc1ccc(C(C)(C)O)cc1,inactive,inactive,inactive,inactive,inactive,inactive,inactive,inactive,inactive,inactive
O=C(Nc1cccc2c(=O)cc(-c3nn[nH]n3)oc12)c1ccc(OCCCCc2ccccc2)cc1,inactive,inactive,inactive,–,inactive,–,–,–,inactive,inactive
C/C=C/C=C/C=O,inactive,inactive,inactive,inactive,–,inactive,inactive,inactive,inactive,inactive
CC(=O)Oc1ccc([N+](=O)[O-])cc1CCl,30.6 µM (active),inactive,inactive,–,inactive,inactive,inactive,–,61.1 µM (active),inactive
O=C(/C=C/c1ccccc1)OCCc1ccccc1,inactive,inactive,inactive,–,inactive,inactive,4.86 µM (active),–,inactive,inactive
CCCCCCC(C)(C)C(=O)O,inactive,inactive,inactive,inactive,–,inactive,inactive,–,inactive,inactive
CCC1CO1 (stereo not given),inactive,inactive,inactive,–,–,–,–,–,inactive,inactive
CC(=O)Nc1ccc(C)cc1C,inactive,inactive,inactive,–,inactive,–,–,–,inactive,inactive
Cc1ccc(OC(=O)c2ccccc2O)cc1,inactive,inactive,inactive,–,inactive,–,–,–,inactive,inactive
